# Experimental data: PubChem BioAssay AID686915 (National Center for Advancing Translational Sciences (NCATS), 2013)
# Records with an inconclusive call do not appear. A number with no mark means an inactive call. Calls of active or inactive are those of the source. Calls come from the whole dose curve; as a rule, active = well fitted inhibition curve with a large enough effect; inconclusive = small, poorly fitted or top-dose-only effect; inactive = no such curve, though single readings can be large or run the other way.
# Test: qHTS screen for inhibitors of ELG1-dependent DNA repair in human embryonic kidney (HEK293T) cells expressing luciferase-tagged ELG1: MMS Stimulated Assay for probe SAR
# Details: HEK293T ELG1-luciferase reporter, 16 h; series mostly up to 46.1 µM; activity change, negative = inhibition: at the top concentration
# Source text: Cancer cells divide rapidly compared to normal cells in the body. During cell division, cancer cells need to duplicate their genome by DNA replication. The failure of genome duplication leads to cancer cells' death. Therefore, inhibitors of DNA replication could specifically kill cancer cells. Based on this concept, many chemotherapeutic agents were developed and have been used to treat cancer patients. However, there are a limited number of agents available in the clinical setting, and some of those that do exist have low efficacy and severe side effects. Therefore, if we can find the compounds that effectively block DNA replication either by directly damaging DNA or by inhibiting other cellular mechanisms, the options for cancer treatment will be broadened. With this in mind, we developed a quantitative high-throughput ELG1-luciferase reporter gene assay. Small molecules that specifically block ELG1 function in response to DNA damage can be identified by monitoring the suppression of luciferase activity. Since ELG1 defines a pathway for repairing DNA damage, agents blocking ELG1 function can be used to sensitize cancer cells to chemotherapeutic agents whose mechanism of action involves the induction of DNA damage. NIH Molecular Libraries Probe Production Network [MLPCN] NIH Chemical Genomics Center [NCGC] MLPCN Grant: R03 MH092164 Assay Provider: Kyungjae Myung, NHGRI, NIH
# ELG1-luc HEK293T cells will be seeded in 1536-well plates at a density of 2,000 cells / well. Approximately 5 hours after plating, compounds will be added to the plate by pin tool transfer and MMS will be added by FRD dispenser (final concentration of MMS = 10 µM). 16 hours following the addition of the compounds, luciferase activity will be measured using Amplight reagent.
SMILES,"activity change, negative = inhibition [%]",Potency
Fc1cc(Nc2nc(-c3ccncc3)nc3ccccc23)ccc1-c1ccc2[nH]ncc2c1,-10.2,
Fc1cc(Nc2nc(-c3ccncc3)nc3ccccc23)ccc1-c1ccncc1,16.6,
Fc1cc(Nc2nc(-c3ccncc3)nc3ccccc23)ccc1-c1cccc(OC(F)F)c1,7.46,
Fc1cc(Nc2nc(-c3ccncc3)nc3ccccc23)ccc1N1CCNCC1,-12,
O=c1cc(-c2nc(Nc3ccc(F)c(F)c3)c3ccccc3n2)cc[nH]1,-7.61,
Fc1ccccc1-c1ccc(Nc2nc(-c3ccncc3)nc3ccccc23)cc1F,,16.6 µM (active)
Fc1cc(Nc2nc(-c3ccncc3)nc3ccccc23)ccc1N1CCCCC1,,18.7 µM (active)
COc1cnccc1-c1nc(Nc2ccc(F)c(F)c2)c2ccccc2n1,,13.2 µM (active)
Fc1ccc(Nc2nc(-c3ccnc(N4CCCCC4)c3)nc3ccccc23)cc1F,-17,
Fc1ccc(-c2ccc(Nc3nc(-c4ccncc4)nc4ccccc34)cc2F)c(Cl)c1,,11.8 µM (active)
CN1CCN(c2ccc(Nc3nc(-c4ccncc4)nc4ccccc34)cc2F)CC1,-13.1,
Fc1cc(Nc2nc(-c3ccncc3)nc3ccccc23)ccc1-c1ccc(F)c(F)c1F,13,
